Test results reported in PubChem BioAssay (Tox21).
Inconclusive results are not listed. A call without a number means that no potency is given here. A number with no mark means an inactive call. The source made the active and inactive calls. The call rests on the fitted dose curve; in most records, active means well fitted activation curve with a large enough effect in the repeat runs; inconclusive means weak or mixed curves; inactive means flat fitted curve, though single readings scatter.

test: A CellTox Green Cytotoxicity Assay to monitor cytotoxicity in HepG2 cells - 40 hour (AID 1224879); conditions: CellTox Green fluorescence; series mostly up to 76.8 µM; further: nearly all actives have a fitted effect of over 40% in size
Description: National Center for Advancing Translational Sciences [NCATS]
NIH Chemical Genomics Center [NCGC]
U.S. Environmental Protection Agency [EPA]
National Institutes of Environmental Health Sciences [NIEHS]
National Toxicology Program [NTP]
Cell-based models are critical for drug discovery. Determining the natural cytotoxic effects resulting from test compounds is an essential research activity. A CellTox Green Cytotoxicity Assay to monitor cytotoxicity in real time of continues cell culture during 40 hours of the compound treatment was used to screen Tox21 10K library compounds in HepG2 cells. CellTox Green Cytotoxicity Assay is a nonlytic, homogeneous, biofluorescent method to measure cytotoxicity in cell culture after experimental manipulation. The assay system uses a proprietary asymmetric cyanine dye that is excluded from viable cells but preferentially stains the dead cell's DNA. […] Viable cells produce no appreciable increases in fluorescence. Therefore, the fluorescence signal produced by the binding interaction with dead cell DNA is proportional to cytotoxicity.
The mixture of HepG2 cell suspension and reagents were dispensed at 600cells/6 ul/well in 1536-well tissue culture treated black solid bottom plates using a Multidrop dispenser. After the assay plates were incubated at a 37 C/5% CO2 incubator for 5 hours, 23 nL of compounds dissolved in DMSO, positive and negative controls was transferred to the assay plate by a pintool work station. The plates were incubated at 37 C for 40 hours. The fluorescence intensity were measured at 0h, 8h, 16h, 24h, 32h and 40h time points using ViewLux plate reader during compound treatment.
Potency means the concentration at half of the fitted maximal effect.

| SMILES | Potency | cytotoxicity increase |
| --- | --- | --- |
| [Ca+2] | inactive |  |
| CN(C)[C@@H]1C(=O)C(C(=O)NCN2CCCC2)=C(O)[C@@]2(O)C(=O)C3=C(O)c4c(O)cccc4[C@@](C)(O)C3C[C@@H]12 (stereo not given in full) | inactive |  |
| CCCCN(CCC(=O)OCC)C(C)=O | inactive |  |
| COc1cccc(OC)c1C(=O)N[C@@H]1C(=O)N2[C@@H]1SC(C)(C)[C@@H]2C(=O)O | inactive |  |
| NC(=O)N1c2ccccc2CC(=O)c2ccccc21 | inactive |  |
| O=S(=O)(O)c1cccc2ccccc12 | inactive |  |
| CCCCCCCC1CCCC1=O (stereo not given) | inactive |  |
| CC(C)C(=O)OC(=O)C(C)C | inactive |  |
| CCOCC(C)O (stereo not given) | inactive |  |
| Cc1cc(C)c(N=Nc2c(O)c(S(=O)(=O)O)cc3cc(S(=O)(=O)O)ccc23)cc1C |  | -2.22% [at 6.97 µM] |
| CCN[C@H]1C[C@H](C)S(=O)(=O)c2sc(S(N)(=O)=O)cc21 | inactive |  |
| CCNS(=O)(=O)c1ccc(C)cc1 | inactive |  |
| O=C(c1ccccc1)C1(O)CCCCC1 | inactive |  |
| CN(C)CCCN(C)CCCN(C)C | inactive |  |
| COc1cc2c(cc1OC)-c1cc3ccc(OC)c(OC)c3c[n+]1CC2 | inactive |  |
| CNCC(O)c1ccc(O)c(O)c1 (stereo not given) | inactive |  |
| FB(F)F | inactive |  |
| CCOc1ccc2nc(S(N)(=O)=O)sc2c1 | inactive |  |
| CCC(C(=O)NC(=O)NC(C)=O)c1ccccc1 (stereo not given) | inactive |  |
| CC1(C)OC[C@@H](COC(=O)CCc2ccc(OC[C@@H](O)CNCCNC(=O)N3CCOCC3)cc2)O1 | inactive |  |

| SMILES | Potency | cytotoxicity increase |
| --- | --- | --- |
| CN1CCN(c2cc3c(nn2)Oc2ccccc2N3C)CC1 |  | -1.51% [at 15.8 µM] |
| Cc1nc(C2CCCCC2)c(-c2ccc(S(N)(=O)=O)c(F)c2)o1 | inactive |  |
| C=CCCCCCCCCC(=O)OCC | inactive |  |
| CNC(=O)Nc1ccc(Cl)c(Cl)c1 | inactive |  |
| CCOC(=O)COC(=O)c1ccccc1C(=O)OCC | inactive |  |
| Nc1ccn([C@@H]2O[C@H](CO)[C@@H](O)C2(F)F)c(=O)n1 | inactive |  |
| CC(=O)O[C@@]12CO[C@@H]1C[C@H](O)[C@@]1(C)C(=O)[C@H](O)C3=C(C)[C@@H](OC(=O)[C@H](O)[C@@H](NC(=O)OC(C)(C)C)c4ccccc4)C[C@@](O)([C@@H](OC(=O)c4ccccc4)[C@H]21)C3(C)C | 6 nM (active) |  |
| CCCCCC(=O)OCCc1ccccc1 | inactive |  |
| CCC(C)(CN(C)C)OC(=O)c1ccccc1 (stereo not given) | inactive |  |
| C1CCC2(CCCCO2)OC1 | inactive |  |
| CCN(CC#N)c1cccc(C)c1 | inactive |  |
| CCOC(=O)c1cnc2c(cnn2CC)c1NN=C(C)C | inactive |  |
| O=Cc1cccc(Br)c1 | inactive |  |
| CC[N+](C)(CC)CCOC(=O)C1c2ccccc2Oc2ccccc21 | inactive |  |
| CCCCCCCCCCCCCCCCCCO | inactive |  |
| CC(CC=O)CC(C)(C)C (stereo not given) | inactive |  |
| Clc1cc(Cl)cc(Cl)c1 | inactive |  |
| CO/N=C(\C(=O)N[C@@H]1C(=O)N2C(C(=O)O)=C(CSc3nc(=O)c(O)nn3C)CS[C@H]12)c1csc(N)n1 | inactive |  |
| CO[C@@]1(NC(=O)CSC[C@@H](N)C(=O)O)C(=O)N2C(C(=O)O)=C(CSc3nnnn3C)CS[C@@H]21 | inactive |  |
| CC1=CCC(O)(C(C)C)CC1 (stereo not given) | inactive |  |
